# In the supplement of paper PMC9262897, “Low-cost anti-mycobacterial drug discovery using engineered E. coli” (Nature Communications, 2022):
# Where a name gives a salt, the structure may show the parent alone. ± gives the standard deviation of the averaged measurements.
# System: E. coli TESEC Alr+ wild-type control
# Experiment: growth (OD600 after 10 h); higher = more growth (less inhibition)
# Details: compound 0.1 mM; raw OD600 reference: median of DMSO wells 0.49, cell-free background 0.052
# Protocol: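 TESEC Mtb Alr E. coli (ΔaraC ΔtolC ΔentC Δalr ΔdadX, arabinose-inducible Mtb Alr) or the Alr+ wild-type control strain, grown in defined M9-fructose medium without D-alanine in 96-well plates with Prestwick library compounds at 0.1 mM and 1% DMSO. Low Alr induction is 0.1 µM arabinose and high induction is 10 mM arabinose.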
row,SMILES,growth
1,CN(C)CCN(Cc1ccc(Cl)cc1)c1ccccn1 [Chloropyramine hydrochloride],0.432 ± 0.016
2,O=C1NCCN1CCN1CCC(c2cn(-c3ccc(F)cc3)c3ccc(Cl)cc23)CC1 [Sertindole],0.0474 ± 0.001
3,O=C1NCC2(CCN(CCc3ccccc3)CC2)O1 [Fenspiride hydrochloride],0.487 ± 0.054
4,CC(C)[C@H]1CC[C@H](C(=O)N[C@H](Cc2ccccc2)C(=O)O)CC1 [Nateglinide],0.6242 ± 0.0051
5,CCOC(=O)[C@H](CCc1ccccc1)N[C@@H](C)C(=O)N1CCC[C@H]1C(=O)O [Enalapril maleate],0.499 ± 0.024
6,CC1(C)O[C@@H]2[C@@H](CO[C@@]3(COS(N)(=O)=O)OC(C)(C)O[C@@H]23)O1 [Topiramate],0.541 ± 0.075
7,c1ccc2c(c1)CCCc1cc(NCCN3CCOCC3)nnc1-2,0.4846 ± 0.0026
8,CC[C@@H]1C(=O)OC[C@@H]1Cc1cncn1C [Pilocarpine nitrate],0.674 ± 0.05
9,Cn1ccnc1S [Methimazole],0.57 ± 0.026
10,NC[C@H]1O[C@H](O[C@H]2[C@H](O)[C@@H](O[C@H]3O[C@H](CO)[C@@H](O)[C@H](N)[C@H]3O)[C@H](N)C[C@@H]2N)[C@H](N)C[C@@H]1O [Tobramycin],0.04933 ± 0.00049
11,O=C1C(CC[S+]([O-])c2ccccc2)C(=O)N(c2ccccc2)N1c1ccccc1 (stereo not drawn) [Sulfinpyrazone],0.542 ± 0.093
12,C=C1/C(=C\C=C2/CCC[C@]3(C)[C@@H]([C@H](C)CCCC(C)C)CC[C@@H]23)C[C@@H](O)C[C@@H]1O [Alfacalcidol],0.146 ± 0.0019
13,C[C@H](O)C(=O)Nc1c(I)c(C(=O)NC(CO)CO)c(I)c(C(=O)NC(CO)CO)c1I [Iopamidol],0.465 ± 0.036
14,CCCCNc1cc(C(=O)O)cc(S(N)(=O)=O)c1Oc1ccccc1 [Bumetanide],0.492 ± 0.048
15,CN(C)CCCOc1nn(Cc2ccccc2)c2ccccc12 [Benzydamine hydrochloride],0.452 ± 0.0099
16,CCn1nc(C(=O)O)c(=O)c2cc3c(cc21)OCO3 [Cinoxacin],0.0852 ± 0.0034
17,CCCCOC(=O)c1ccc(N)cc1 [Butamben],0.452 ± 0.0073

row,SMILES,growth
1,C#C[C@]1(O)CC[C@H]2[C@@H]3CCC4=CCCC[C@@H]4[C@H]3CC[C@@]21C [Lynestrenol],0.451 ± 0.013
2,CCc1c2c(nc3ccc(OC(=O)N4CCC(N5CCCCC5)CC4)cc13)-c1cc3c(c(=O)n1C2)COC(=O)[C@]3(O)CC [Irinotecan hydrochloride trihydrate],0.514 ± 0.052
3,CN(C)CCn1nnnc1SCC1=C(C(=O)O)N2C(=O)[C@@H](NC(=O)Cc3csc(N)n3)[C@H]2SC1 [Cefotiam hydrochloride],0.166 ± 0.096
4,O=S(=O)(O)c1cc(O)ccc1O [Ethamsylate],0.525 ± 0.079
5,NNC(=O)c1ccncc1 [Isoniazid],0.458 ± 0.054
6,O=C(O)/C=C/c1ccc(Cn2ccnc2)cc1 [Ozagrel hydrochloride],0.482 ± 0.076
7,NCCC[C@H](N)CC(=O)N[C@H]1CNC(=O)[C@H]([C@H]2C[C@H](O)NC(N)=N2)NC(=O)/C(=C/NC(N)=O)NC(=O)[C@H](CO)NC(=O)[C@H](CO)NC1=O [Viomycin sulfate],0.193 ± 0.13
8,CC1CS(=O)(=O)CCN1/N=C/c1ccc([N+](=O)[O-])o1 (stereo not drawn) [Nifurtimox],0.354 ± 0.021
9,CC(C)C(=O)Nc1ccc([N+](=O)[O-])c(C(F)(F)F)c1 [Flutamide],0.506 ± 0.0074
10,Nc1ccc(S(=O)(=O)Nc2cnc3ccccc3n2)cc1 [Sulfaquinoxaline sodium salt],0.47 ± 0.082
11,Cc1cnc(NC(=O)C2=C(O)c3ccccc3S(=O)(=O)N2C)s1 [Meloxicam],0.461 ± 0.023
12,CCCc1ncc(C[n+]2ccccc2C)c(N)n1 [Amprolium hydrochloride],0.497 ± 0.041
13,COc1cc(C(=O)OCCCN2CCCN(CCCOC(=O)c3cc(OC)c(OC)c(OC)c3)CC2)cc(OC)c1OC [Dilazep dihydrochloride],0.416 ± 0.034
14,CC(C)(O/N=C(\C(=O)N[C@@H]1C(=O)N2C(C(=O)[O-])=C(C[n+]3ccccc3)CS[C@H]12)c1csc(N)n1)C(=O)O [Ceftazidime pentahydrate],0.0473 ± 0.00053
15,O=C(c1ccc(OCCN2CCCCC2)cc1)c1c(-c2ccc(O)cc2)sc2cc(O)ccc12 [Raloxifene hydrochloride],0.04917 ± 0.00038
16,CS(=O)(=O)c1ccc([C@@H](O)[C@@H](CO)NC(=O)C(Cl)Cl)cc1 [Thiamphenicol],0.206 ± 0.015
